The record followed here is PubChem BioAssay (EPA / NIEHS).

Results filed as inconclusive are left out. More than one record can exist for a structure, and the calls need not agree. Active and inactive are the calls of the source. How the source made its calls, unless noted: active means hit-call score of the fitted dose curve at least 0.9, where 1 is the maximum; inconclusive means response in the unintended direction; inactive means score below 0.9.

The target in experiment [1] is guinea pig Sigma Receptor, Non-selective Binding, SIGMAR1 (gene 100135589) (UniProt Q60492). Briefly: NVS_OR_gSIGMA_NonSelective: NovaScreen (NVS) Nuclear Receptor Binding Assay for guinea pig Sigma Receptor, Non-selective Binding (AID 2283367). A digest of the protocol:
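Radioligand displacement on guinea pig brain membranes, read by filter-based scintillation counting 1 h after dosing. Loss of signal versus DMSO; initial duplicate single-point screen at 25 uM, actives followed in concentration series.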

In experiment [2] the test system is rat Norepinephrine Transporter (NET), gene 83511. The experiment is described as follows: NVS_TR_rNET: NovaScreen (NVS) Transporter Assay for rat Norepinephrine Transporter (NET) (AID 2283373). The essentials: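 Rat forebrain membranes; radioligand binding measured by filter-based scintillation counting 1 hour after dosing. Loss of specific binding versus DMSO baseline scored; primary screen in duplicate at 25 uM, actives followed up in concentration series.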

Experiment [3] addresses human Dopamine Transporter (DAT), SLC6A3 (gene 6531) (UniProt Q01959). Briefly: NVS_TR_hDAT: NovaScreen (NVS) Transporter Assay for human Dopamine Transporter (DAT) (AID 2283374).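 Further: activity means loss of bound radioligand signal relative to DMSO.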 The essentials:
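Cell-free radioligand displacement binding at human DAT, 1 h after dosing, with filtration and scintillation counting. Primary screen in duplicate at 25 uM, actives then in concentration series. Loss of bound signal versus DMSO scored.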

For experiment [4], the target named is rat Serotonin Transporter (SERT), Slc6a4 (gene 25553) (UniProt P31652). Briefly: NVS_TR_rSERT: NovaScreen (NVS) Transporter Assay for rat Serotonin Transporter (SERT) (AID 2283375). A digest of the protocol:
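Rat forebrain membranes were incubated with test chemical for 1 hour; radioligand binding to SERT was measured by filter-based scintillation counting. Primary screen ran in duplicate at 25 uM, with actives followed up in concentration series; DMSO served as negative control.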

Experiment [5] addresses Estrogen receptor beta (Homo sapiens) (UniProt Q92731). The experiment is described as follows: OT_ER_ERbERb_1440: Odyssey Thera (OT) 24-hour HEK293T Protein-Complementation Assay for Estrogen Receptor-beta/-beta Homodimer (AID 2283380).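 Further: scored as signal increase over DMSO baseline for both agonists and antagonists.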 A digest of the protocol:
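HEK293T cells stably expressing ER beta LBD (aa 310-547) homodimer fragment-complementation reporter, dosed 24 h. Cells formaldehyde-fixed, Draq5-stained; gain in nuclear (agonist) or nuclear plus cytoplasmic (antagonist) fluorescence versus DMSO read by laser scanning cytometry.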

Experiment [6] addresses Estrogen receptor (Homo sapiens) (UniProt P03372). The experiment is described as follows: OT_ERa_GFPERaERE_0480: Odyssey Thera (OT) 8-hour HeLa Transcription Induction Assay for Estrogen Receptor (AID 2283381; active means hit-call score of the fitted dose curve at least 0.9, where 1 is the maximum; inactive means score below 0.9). A digest of the protocol: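 HeLa cells dosed with compound and imaged by fluorescence microscopy at 8 h; GFP induction from an ERE reporter quantified by high-content image analysis and fitted as gain of signal against DMSO baseline.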

For experiment [7] the target is unchanged. The experiment is described as follows: OT_ERa_GFPERaERE_0120: Odyssey Thera (OT) 2-hour HeLa Transcription Induction Assay for Estrogen Receptor (AID 2283382). A digest of the protocol: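 HeLa cells were dosed with test chemical and read 2 hours later for GFP-ERα/ERE-linked fluorescent protein induction by fluorescence microscopy. Gain-of-signal was fitted relative to DMSO baseline, quantified by high content image analysis.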

Experiment [8] deals with Retinoic acid receptor RXR-alpha (Homo sapiens) (UniProt P19793). The experiment is described as follows: OT_NURR1_NURR1RXRa_0480: Odyssey Thera (OT) 8-hour HEK293T Protein Complementation Assay for Nurr1/retinoid X receptor (RXR) (AID 2283385). A digest of the protocol: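 HEK293T cells expressing Nurr1 and RXRα fused to reporter fragments were dosed with compound for 8 hours. Complex formation was read as fluorescence intensity and analysed as gain of signal against DMSO as baseline.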
Retinoic acid receptor RXR-alpha (Homo sapiens), sequence (P19793 whole entry, looked up, the tested form may be a part): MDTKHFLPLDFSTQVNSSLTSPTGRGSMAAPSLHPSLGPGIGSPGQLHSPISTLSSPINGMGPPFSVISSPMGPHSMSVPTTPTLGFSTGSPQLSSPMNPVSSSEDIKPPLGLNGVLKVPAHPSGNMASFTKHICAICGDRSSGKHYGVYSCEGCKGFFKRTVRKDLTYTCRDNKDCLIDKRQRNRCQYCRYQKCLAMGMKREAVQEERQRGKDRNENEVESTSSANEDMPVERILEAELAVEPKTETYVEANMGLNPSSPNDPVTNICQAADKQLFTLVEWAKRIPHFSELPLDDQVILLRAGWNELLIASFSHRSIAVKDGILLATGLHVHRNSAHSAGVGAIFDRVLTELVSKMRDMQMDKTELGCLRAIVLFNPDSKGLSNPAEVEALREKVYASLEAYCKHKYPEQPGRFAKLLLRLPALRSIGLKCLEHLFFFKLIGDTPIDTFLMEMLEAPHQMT

The target of experiment [9] is Peroxisome proliferator-activated receptor gamma (Homo sapiens) (UniProt P37231). The experiment is described as follows: OT_PPARg_PPARgSRC1_0480: Odyssey Thera (OT) 8-hour Protein-Complementation Assay for Peroxisome Proliferator-activated Receptor Gamma / SRC-1 Co-activator (AID 2283387).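 Further: nuclear to cytoplasmic split Venus YFP fluorescence ratio reporting PPARg SRC-1 interaction.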 The essentials:
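Protein-fragment complementation in HEK293T: Venus YFP halves (residues 1-158, 159-239, mutated to IFP1/IFP2) fused to PPARg/SRC-1. 8 h exposure; N/C ratio at 488 nm; DMSO negative control.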

The target is the same in experiment [10]. Briefly: NVS_NR_hPPARg: NovaScreen (NVS) Nuclear Receptor Binding Assay for human Peroxisome Proliferator-activated Receptor gamma (PPARg) (AID 2283370). A digest of the protocol: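 Cell-free binding to extracted PPARg protein, read by fluorescence polarization 2 h after dosing; loss of signal relative to DMSO baseline marks displacement. Primary screen in duplicate at 25 uM, actives retested in concentration series.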

For experiment [11], the target named is Bile acid receptor (Homo sapiens) (UniProt Q96RI1). Briefly: OT_FXR_FXRSRC1_0480: Odyssey Thera (OT) 8-hour HEK293T Protein-Complementation Assay for Farnesoid X receptor/SRC-1 Co-activator (AID 2283383). A digest of the protocol:
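HEK293T cells expressing FXR and SRC-1 fused to reporter fragments were dosed with compound for 8 h; fluorescence from the reconstituted reporter marked co-activator recruitment. Gain of signal was fitted against the DMSO baseline.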

Experiment [12] deals with Glucocorticoid receptor (Homo sapiens) (UniProt P04150). Briefly: NVS_NR_hGR: NovaScreen (NVS) Nuclear Receptor Binding Assay for human Glucocorticoid Receptor (GR) (AID 2283363).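 On AC50: activity is loss of specific radioligand binding signal relative to DMSO.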 The essentials: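 Cell-free radioligand displacement assay on extracted human GR, read 16 h after dosing by filter-based scintillation counting. Screened in duplicate at 25 uM, then concentration series for actives; loss of signal versus DMSO baseline.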
Glucocorticoid receptor (Homo sapiens), sequence (P04150 whole entry, looked up): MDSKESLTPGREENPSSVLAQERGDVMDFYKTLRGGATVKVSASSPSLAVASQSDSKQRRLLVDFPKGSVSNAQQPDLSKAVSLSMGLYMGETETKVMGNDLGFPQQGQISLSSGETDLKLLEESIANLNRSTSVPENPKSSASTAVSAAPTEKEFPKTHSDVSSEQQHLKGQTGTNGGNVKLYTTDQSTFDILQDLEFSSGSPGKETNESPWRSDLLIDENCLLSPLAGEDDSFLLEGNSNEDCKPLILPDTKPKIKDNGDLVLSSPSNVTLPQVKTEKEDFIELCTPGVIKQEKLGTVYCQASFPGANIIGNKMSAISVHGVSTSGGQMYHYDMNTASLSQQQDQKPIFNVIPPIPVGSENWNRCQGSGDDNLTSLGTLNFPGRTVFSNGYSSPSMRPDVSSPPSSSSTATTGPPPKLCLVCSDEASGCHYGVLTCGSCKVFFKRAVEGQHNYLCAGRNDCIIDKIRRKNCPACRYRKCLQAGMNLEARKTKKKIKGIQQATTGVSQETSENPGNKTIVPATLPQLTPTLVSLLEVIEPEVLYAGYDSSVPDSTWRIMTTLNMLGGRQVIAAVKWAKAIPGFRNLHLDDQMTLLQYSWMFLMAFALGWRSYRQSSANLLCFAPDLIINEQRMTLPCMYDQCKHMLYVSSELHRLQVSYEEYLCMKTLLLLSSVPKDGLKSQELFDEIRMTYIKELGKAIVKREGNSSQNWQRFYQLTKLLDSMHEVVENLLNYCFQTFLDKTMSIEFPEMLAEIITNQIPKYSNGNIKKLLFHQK

Experiment [13] concerns the target human Serotonin Transporter (SERT), SLC6A4 (gene 6532) (UniProt P31645). Briefly: NVS_TR_hSERT: NovaScreen (NVS) Transporter Assay for human Serotonin Transporter (SERT) (AID 2283372). A digest of the protocol: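 Radioligand binding to native SERT in human platelet membranes, read by filter-based scintillation counting 1 h after dosing. Primary screen in duplicate at 25 uM; actives followed up in concentration series; loss of signal versus DMSO baseline.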

The target of experiment [14] is mouse Estrogen Receptor alpha (Era), Esr1 (gene 13982) (UniProt P19785). Briefly: NVS_NR_mERa: NovaScreen (NVS) Nuclear Receptor Binding Assay for mouse Estrogen Receptor alpha (Era) (AID 2283378).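 Further: hit means loss of bound radioligand signal relative to DMSO.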 The essentials:
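Cell-free radioligand binding with extracted mouse Era protein; competitive displacement of radiolabelled ligand, read by filter-based scintillation counting 18 hours after dosing. Loss of signal versus DMSO baseline taken as binding; single screening concentration 25 uM, actives followed in concentration series.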

The target of experiment [15] is Retinoic acid receptor RXR-alpha (Homo sapiens) (UniProt P19793). The experiment is described as follows: OT_NURR1_NURR1RXRa_1440: Odyssey Thera (OT) 24-hour HEK293T Protein Complementation Assay for Nurr1/retinoid X receptor (RXR) (AID 2283386). A digest of the protocol: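 HEK293T cells were dosed with compound and read 24 h later by fluorescence intensity in a protein-fragment complementation format, where Nurr1–RXRα interaction reconstitutes a split reporter. Activity was fitted as gain of signal relative to DMSO baseline.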

The test system of experiment [16] is guinea pig Dopamine Transporter (DAT), gene 100714898. The experiment is described as follows: NVS_TR_gDAT: NovaScreen (NVS) Transporter Assay for guinea pig Dopamine Transporter (DAT) (AID 2283369).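 Further: active compounds lower bound radioligand signal relative to DMSO.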 The essentials:
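Guinea pig striatal membranes; radioligand displacement measured by filter-based scintillation counting 2 h after dosing. Initial duplicate screen at 25 uM, then concentration-response up to 50 uM for hits; loss of signal versus DMSO baseline.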

In experiment [17] the target is human Norepinephrine Transporter (NET), SLC6A2 (gene 6530) (UniProt P23975). The experiment is described as follows: NVS_TR_hNET: NovaScreen (NVS) Transporter Assay for human Norepinephrine Transporter (NET) (AID 2283377).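 Further: displacement of radioligand from human NET seen as loss of scintillation signal.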 A digest of the protocol:
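Cell-free radioligand binding using CHO-derived membrane protein expressing human NET, read by filter scintillation counting 1 h after dosing; loss of signal vs DMSO. Initial duplicate screen at 25 uM, actives retested in concentration series.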

Experiment [18] has as its target Agonist Androgen Response Element (ARE), AR (gene 367) (UniProt P10275). Briefly: OT_AR_ARELUC_AG_1440: Odyssey Thera (OT) 24-hour CHO-K1 Luciferase Assay for Agonist Androgen Response Element (ARE) (AID 2283379). A digest of the protocol:
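CHO-K1 cells carrying an ARE-driven luciferase reporter were exposed to compounds for 24 h. Luminescence was then read after adding a D-luciferin/ATP mix, and activity was scored as a gain in signal over DMSO vehicle.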

human Dopamine Transporter (DAT), SLC6A3 (gene 6531), sequence (Q01959 whole entry, looked up): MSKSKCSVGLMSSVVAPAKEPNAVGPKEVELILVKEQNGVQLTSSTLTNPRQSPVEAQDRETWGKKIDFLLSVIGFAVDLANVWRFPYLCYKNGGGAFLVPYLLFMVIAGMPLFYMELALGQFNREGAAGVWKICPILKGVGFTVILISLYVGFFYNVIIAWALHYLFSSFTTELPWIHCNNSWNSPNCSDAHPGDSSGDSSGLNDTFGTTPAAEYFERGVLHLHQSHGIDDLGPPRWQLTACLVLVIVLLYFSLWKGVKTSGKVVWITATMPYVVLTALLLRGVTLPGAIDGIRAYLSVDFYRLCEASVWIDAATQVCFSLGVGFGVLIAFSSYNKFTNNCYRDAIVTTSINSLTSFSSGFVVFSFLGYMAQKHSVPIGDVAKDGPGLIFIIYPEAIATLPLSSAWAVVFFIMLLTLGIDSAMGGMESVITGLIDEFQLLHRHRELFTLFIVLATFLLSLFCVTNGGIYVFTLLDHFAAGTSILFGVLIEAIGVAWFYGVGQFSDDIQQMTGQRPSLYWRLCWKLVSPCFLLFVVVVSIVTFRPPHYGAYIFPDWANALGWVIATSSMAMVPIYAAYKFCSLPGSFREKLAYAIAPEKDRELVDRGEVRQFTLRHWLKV
Peroxisome proliferator-activated receptor gamma (Homo sapiens), sequence (P37231 whole entry, looked up, the tested form may be a part): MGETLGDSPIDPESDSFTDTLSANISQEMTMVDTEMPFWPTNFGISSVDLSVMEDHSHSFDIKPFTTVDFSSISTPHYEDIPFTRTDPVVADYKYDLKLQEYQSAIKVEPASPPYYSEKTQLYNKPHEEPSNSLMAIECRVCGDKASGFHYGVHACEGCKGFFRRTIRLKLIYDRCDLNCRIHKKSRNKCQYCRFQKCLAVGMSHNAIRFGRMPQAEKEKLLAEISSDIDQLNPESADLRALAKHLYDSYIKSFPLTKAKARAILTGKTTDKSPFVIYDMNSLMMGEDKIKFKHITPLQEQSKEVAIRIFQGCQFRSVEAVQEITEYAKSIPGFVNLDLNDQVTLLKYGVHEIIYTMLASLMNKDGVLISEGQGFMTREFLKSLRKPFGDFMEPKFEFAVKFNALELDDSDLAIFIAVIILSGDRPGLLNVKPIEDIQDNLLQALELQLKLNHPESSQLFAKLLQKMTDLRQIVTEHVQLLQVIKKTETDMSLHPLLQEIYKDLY
Estrogen receptor (Homo sapiens), sequence (P03372 whole entry, looked up): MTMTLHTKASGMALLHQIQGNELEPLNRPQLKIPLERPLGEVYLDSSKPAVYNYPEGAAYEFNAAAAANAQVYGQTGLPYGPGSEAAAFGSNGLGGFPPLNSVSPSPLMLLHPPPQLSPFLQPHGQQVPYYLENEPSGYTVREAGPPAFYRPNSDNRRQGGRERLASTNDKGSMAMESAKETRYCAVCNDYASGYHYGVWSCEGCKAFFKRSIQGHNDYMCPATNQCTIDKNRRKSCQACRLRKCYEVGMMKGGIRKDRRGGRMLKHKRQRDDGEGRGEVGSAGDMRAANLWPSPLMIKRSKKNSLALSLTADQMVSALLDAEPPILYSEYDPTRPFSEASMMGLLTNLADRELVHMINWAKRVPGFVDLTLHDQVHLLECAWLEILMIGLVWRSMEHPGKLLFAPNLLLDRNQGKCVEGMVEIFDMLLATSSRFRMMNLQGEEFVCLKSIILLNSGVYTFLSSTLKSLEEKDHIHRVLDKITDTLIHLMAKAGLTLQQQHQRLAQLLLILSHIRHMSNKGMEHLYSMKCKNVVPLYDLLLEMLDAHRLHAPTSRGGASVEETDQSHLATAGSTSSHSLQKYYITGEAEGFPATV
Estrogen receptor beta (Homo sapiens), sequence (Q92731 whole entry, looked up, the tested form may be a part): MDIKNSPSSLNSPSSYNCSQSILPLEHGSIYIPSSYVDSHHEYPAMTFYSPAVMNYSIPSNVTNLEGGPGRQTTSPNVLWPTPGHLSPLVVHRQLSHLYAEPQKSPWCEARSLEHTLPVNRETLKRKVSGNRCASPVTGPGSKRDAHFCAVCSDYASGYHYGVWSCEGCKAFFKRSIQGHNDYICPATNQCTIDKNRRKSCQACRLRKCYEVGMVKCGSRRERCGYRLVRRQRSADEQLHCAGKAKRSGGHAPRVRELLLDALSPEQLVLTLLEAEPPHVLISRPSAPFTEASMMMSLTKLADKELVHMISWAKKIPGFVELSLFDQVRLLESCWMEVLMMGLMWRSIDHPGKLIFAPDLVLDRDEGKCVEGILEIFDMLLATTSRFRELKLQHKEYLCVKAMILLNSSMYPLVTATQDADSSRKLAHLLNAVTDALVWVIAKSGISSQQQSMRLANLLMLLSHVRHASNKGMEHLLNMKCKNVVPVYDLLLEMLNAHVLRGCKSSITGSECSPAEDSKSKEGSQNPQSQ
rat Serotonin Transporter (SERT), Slc6a4 (gene 25553), sequence (P31652 whole entry, looked up): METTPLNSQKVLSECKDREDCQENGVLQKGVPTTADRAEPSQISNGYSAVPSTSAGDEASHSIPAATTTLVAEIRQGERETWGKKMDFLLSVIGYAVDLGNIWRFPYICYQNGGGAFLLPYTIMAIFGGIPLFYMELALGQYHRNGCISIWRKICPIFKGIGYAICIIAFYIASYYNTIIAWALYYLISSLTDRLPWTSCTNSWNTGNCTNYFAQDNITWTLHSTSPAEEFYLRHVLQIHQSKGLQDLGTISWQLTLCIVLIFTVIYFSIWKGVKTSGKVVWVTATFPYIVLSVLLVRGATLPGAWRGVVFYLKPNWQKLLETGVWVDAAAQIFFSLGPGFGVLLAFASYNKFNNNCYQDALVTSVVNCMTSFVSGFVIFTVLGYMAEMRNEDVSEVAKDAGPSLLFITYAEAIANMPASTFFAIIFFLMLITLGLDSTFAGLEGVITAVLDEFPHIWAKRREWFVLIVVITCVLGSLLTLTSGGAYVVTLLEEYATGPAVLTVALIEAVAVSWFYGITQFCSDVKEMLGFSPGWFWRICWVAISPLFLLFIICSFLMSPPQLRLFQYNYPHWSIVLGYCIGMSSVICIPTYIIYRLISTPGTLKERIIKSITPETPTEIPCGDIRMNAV
guinea pig Sigma Receptor, Non-selective Binding, SIGMAR1 (gene 100135589), sequence (Q60492 whole entry, looked up): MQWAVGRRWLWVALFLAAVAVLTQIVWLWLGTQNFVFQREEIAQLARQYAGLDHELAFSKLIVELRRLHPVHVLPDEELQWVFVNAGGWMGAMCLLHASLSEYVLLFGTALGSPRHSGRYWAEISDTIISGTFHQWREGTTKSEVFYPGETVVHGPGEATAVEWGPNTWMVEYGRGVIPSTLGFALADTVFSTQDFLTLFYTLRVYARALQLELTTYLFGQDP
human Serotonin Transporter (SERT), SLC6A4 (gene 6532), sequence (P31645 whole entry, looked up): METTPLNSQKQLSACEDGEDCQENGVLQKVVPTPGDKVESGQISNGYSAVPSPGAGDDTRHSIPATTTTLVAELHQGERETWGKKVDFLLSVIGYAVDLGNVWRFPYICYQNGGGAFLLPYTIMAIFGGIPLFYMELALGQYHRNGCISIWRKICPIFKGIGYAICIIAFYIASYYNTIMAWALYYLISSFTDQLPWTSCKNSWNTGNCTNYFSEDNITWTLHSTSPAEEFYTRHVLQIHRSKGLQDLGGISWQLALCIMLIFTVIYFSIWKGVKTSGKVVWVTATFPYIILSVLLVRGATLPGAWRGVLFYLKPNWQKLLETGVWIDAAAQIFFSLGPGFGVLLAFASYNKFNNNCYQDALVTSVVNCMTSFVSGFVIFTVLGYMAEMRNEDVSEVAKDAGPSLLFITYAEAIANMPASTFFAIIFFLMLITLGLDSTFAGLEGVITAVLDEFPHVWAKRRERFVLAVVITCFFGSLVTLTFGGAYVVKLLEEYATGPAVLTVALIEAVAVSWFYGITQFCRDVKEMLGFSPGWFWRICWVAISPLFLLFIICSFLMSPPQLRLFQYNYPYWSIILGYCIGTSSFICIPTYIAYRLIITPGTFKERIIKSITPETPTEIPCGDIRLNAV

Regarding `Oc1ccc2c(c1)OC[C@@H](N1CCC(O)(c3ccc(F)cc3)CC1)[C@H]2O`, the compound was called inactive in experiment [1], in experiment [2], in [4], in [5], in [6] and in experiment [7]. Further, the compound was called inactive in experiment [8] and in experiment [9]. Also, the AC50 in [3] is 12.5 µM (active).

As to `Oc1ccc2ccccc2c1N=Nc1ccccc1`, the compound was called inactive in experiment [1], in experiment [10], in experiment [5], in experiment [6], in [7] and in [8]. In experiment [9], the compound was called inactive. In experiment [11], the AC50 is 36.5 µM (active).

For the compound `O=C(N[C@@H](Cc1ccccc1)[C@@H](O)C(=O)N1C[C@@H](O)[C@@H](O)C1)c1cc2cc(Cl)ccc2[nH]1`, the call in experiment [12], in experiment [10], in experiment [13], in experiment [14], in [5] and in experiment [6] was inactive. For the same compound, the result in experiment [7], in experiment [8], in experiment [15] and in experiment [9] was inactive. The half-maximal activity concentration (AC50) in experiment [3] is 11.5 µM (active); in experiment [4], 12.9 µM (active).

For `CCOC(=O)CCC(=O)OCC`, the call in experiment [12], in experiment [13], in [3], in experiment [14], in [5] and in experiment [6] was inactive. The outcome in experiment [7], in experiment [8], in [15] and in experiment [9] was inactive. The AC50 in [16] is 6.93 µM (active).

Turning to `COc1ccc(S(=O)(=O)N2C(=O)[C@@](c3ccccc3OC)(N3C[C@H](O)C[C@H]3C(=O)N(C)C)c3cc(Cl)ccc32)c(OC)c1`, the AC50 was 5.95 µM (active) in [12]; 25 µM (active) in [16]; 41.6 µM (active) in [17]; 0.694 µM (active) in [18]; 86.4 µM (active) in experiment [6]; 79.5 µM (active) in experiment [15]. Further, the call in experiment [10], in experiment [3], in experiment [7], in experiment [8], in experiment [15] and in [9] was inactive.

One may read the AC50 as the concentration at which the activity in the assay is half-maximal.
